The source made the active and inactive calls.
experiment: FRG1 promoter luciferase signal modulators, primary screen, FRG1 inhibition for FSHD, cell-based, C2C12 myotubes, firefly/Renilla luciferase, luminescence (AID 1084); details: higher = more signal, called active from +8 up or from −8 down

| Compound | z-score |
| --- | --- |
| O=C1[C@H]2C=C(I)[C@H](C[C@@H]2OCCCCCCO)[C@@]12CO2 | 0.622 (inactive) |
| CCCC#C[Si](O[C@H](CC)c1cn(Cc2ccccc2)nn1)(C(C)C)C(C)C | 0.403 (inactive) |
| C=CCN1C(=O)[C@@]2(O[C@@H](CCn3cc([C@H](O)c4ccccc4)nn3)[C@H]([Si](C)(C)c3ccc(OC)cc3)[C@H]2C)c2cc(N3C(=O)c4cccc5cccc3c45)ccc21 | -1.04 (inactive) |
| O=C1N(Cc2ccccc2)c2ccccc2C[C@@]12COC(c1ccc(OCCCO)cc1)=N2 | -1.14 (inactive) |
| CC1CC/C=C\[C@H]2OC34C=CCN(c5ccc6ccccc6c5)C(=O)[C@H]3N(C(C)CO)C(=O)[C@@H]4C2C(=O)O1 (some centres undefined) | 1.14 (inactive) |
| COc1ccc(C(=O)Nc2cccc(CN3C(=O)[C@]4(O[C@H](CC(=O)N5Cc6ccccc6C[C@H]5CO)[C@@H]([Si](C)(C)c5ccc(OC)cc5)[C@@H]4C)c4ccccc43)c2)cc1 | -1.66 (inactive) |
| COC(=O)c1cccc([C@H]2OC(=CC(=O)OC(C)C)C[C@@H](c3cccc(C(=O)OC)c3)O2)c1 | 0.946 (inactive) |
| COC(=O)[C@@]1(Cc2ccc(F)cc2)[C@H]2c3cc(C(=O)N4CCCC4)n(Cc4cc(F)cc5c4OCOC5)c3C[C@H]2CN1C(=O)c1ccccc1 | 0.869 (inactive) |
| C=C(CCCC)/C(=C/C[C@@H](OC(C)=O)c1ccc(CO)o1)c1cnc2ccccc2c1 | -0.16 (inactive) |
| CC(C)N1C(=O)C[C@@](C(=O)NCCN2CCOCC2)(c2ccc([N+](=O)[O-])cc2)[C@H]1c1ccc(CO)cc1 | 1.08 (inactive) |
| C=C(CCCC)/C(=C/C[C@H](OC(=O)c1ccncc1)c1ccccc1OCCO)c1cc(C(=O)OC)ccc1OC | 0.908 (inactive) |
| O=C1C[C@@](C(=O)NCc2ccccc2)(c2ccc([N+](=O)[O-])cc2)[C@@H](c2ccc(CO)cc2)N1C1CCCCC1 | -1.47 (inactive) |
| CC(C)=C1C(=O)C(c2ccccc2)=C2CN3C(=O)N(CCc4ccccc4)C(=O)[C@]3(C)[C@H]21 | 0.863 (inactive) |
| COCCOC(=O)N1C(=O)[C@@]2(c3cc(C#CCC(C(=O)OC)C(=O)OC)ccc31)[C@H](C(=O)Nc1nc3ccccc3s1)[C@H]1C(=O)O[C@H](c3ccccc3)[C@H](c3ccccc3)N1[C@@H]2c1ccc(OCCO)cc1 | 4.17 (inactive) |
| COc1ccc(C(O)C2C=CC3C(=O)N(c4ccccc4)C(=O)C3N2Nc2ccc([N+](=O)[O-])cc2)c2ccccc12 (centres undefined) | 0.337 (inactive) |
| C[N+](C)(C)CCCC[C@@H]1NC(=O)[C@@H]2C[C@H](C(=O)NCc3ccc(F)cc3)[C@H](c3ccc(O)cc3)N2C1=O | 0.337 (inactive) |
| CC(C)OC(=O)CC(=O)CC(O)c1cccc([N+](=O)[O-])c1 (centres undefined) | -1 (inactive) |
| O=C(NCC(O)CO)[C@@]1(CCS(=O)(=O)c2ccccc2)N=C(c2ccc(OCCCO)cc2)O[C@H]1c1ccccc1 (some centres undefined) | 2.37 (inactive) |
| Cc1ccc(C(C)CC(O)C2C=CC3C(=O)N(C)C(=O)C3N2Nc2ccccc2)o1 (centres undefined) | 0.651 (inactive) |
| CCOC(=O)C[C@H]1[C@H](OC(=O)c2ccccc2-c2ccccc2)[C@@H](NC(=O)c2ccc3ccccc3c2)c2cc(OCCCO)ccc2N1C(=O)Cc1ccc(OC)cc1 | 1.11 (inactive) |
| Cc1ccc(S[C@]2(C(=O)NC(C)C)CC(=O)N(C3CCCCC3)[C@@H]2c2ccc(CO)cc2I)cc1 | -4.76 (inactive) |
| N#Cc1ccc(NN2C(C(O)C3CC=CCC3)C=CC3C(=O)N(c4ccccc4)C(=O)C32)cc1 (centres undefined) | 0.474 (inactive) |
| Cc1ccc(F)cc1S(=O)(=O)N[C@H]1CCN(Cc2ccc(OC(C)C)cc2)C1 | -1.84 (inactive) |
| C=CCOC(=O)[C@H]1[C@@H]2C(=O)O[C@@H](c3ccccc3)[C@@H](c3ccccc3)N2[C@@H](c2ccc(OCCOC(=O)[C@@H]3C[C@@H]4C(=O)N[C@@H](CCCC[N+](C)(C)C)C(=O)N4[C@@H]3c3ccc(O)cc3)cc2)[C@]12C(=O)Nc1ccc(I)cc12 | 0.687 (inactive) |
| CCOC(=O)C1=C[C@@H](C(C)(C)C)N(S(=O)(=O)c2ccc(C)cc2)[C@H]1c1ccc(C#N)cc1 | -0.793 (inactive) |
| CCOC(=O)C[C@H]1[C@H](OC(=O)Cc2ccc3c(c2)OCO3)[C@@H](NC(=O)c2ccc3ccccc3n2)c2cc(OCCCO)ccc2N1C(=O)Cc1ccc(OC)cc1 | -0.876 (inactive) |
| COC(=O)[C@@]1(Cc2ccccc2)[C@H]2c3cc(C(=O)N(C)C)n(Cc4ccc(C(F)(F)F)nc4)c3C[C@H]2CN1C(=O)c1ccccc1 | 0.0597 (inactive) |

experiment: binders of probe aFST on microarray, primary screen, stem cell growth factor project, biochemical, small-molecule microarray, fluorescence 635/667 (AID 1086); details: higher = more signal;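 further: score merges 667 nm fluorescence with signal-to-noise of each printed compound spot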

| Compound | composite z-score |
| --- | --- |
| C=CCC(OC(C)=O)[C@@H]1[C@@H](N(Cc2cc3ccccc3o2)C(=O)Cc2ccc(OC)cc2)c2cc(OCCCO)ccc2N1C(=O)c1ccc2ccccc2n1 (some centres undefined) | 0.271 |
| C=C(COC)/C(=C/C[C@@H](OC(C)=O)c1ccccc1OCCO)c1cnc2ccccc2c1 | 0.278 |
| Cc1ccc(S[C@]2(C(=O)NCC(F)(F)F)CC(=O)N(Cc3ccccc3C(F)(F)F)[C@@H]2c2ccc(CO)cc2)cc1 | -0.606 |
| C=CCC(OC(C)=O)[C@@H]1[C@@H](N(Cc2cccc3ccccc23)C(=O)Cc2ccc(OC)cc2)c2cc(OCCCO)ccc2N1C(=O)c1ccc2ccccc2c1 (some centres undefined) | 0.0737 |
| COc1ccc([Si](C)(C)[C@@H]2[C@@H](CC(=O)N(CCO)Cc3ccccc3)O[C@]3(C(=O)N(Cc4ccc(N5C(=O)c6cccc7cccc5c67)cc4)c4ccccc43)[C@H]2C)cc1 | -0.0542 |
| COC(=O)[C@@]1(Cc2ccc(OC)cc2)[C@H]2c3cc(C(=O)N(C)C)[nH]c3C[C@H]2CN1C(=O)c1ccccc1 | 0.019 |
| CCOc1cc(C(O)C2C=CC3C(=O)N(c4ccccc4)C(=O)C3N2Nc2ccccc2F)ccc1O (centres undefined) | 1.51 |
| O=C1O[C@@H](c2ccccc2)[C@@H](c2ccccc2)N2[C@@H](c3ccc(OCCO)cc3)[C@]3(C(=O)Nc4ccc(C#CC5(O)CCCCCC5)cc43)[C@@H](C(=O)O)[C@H]12 | 0.193 |
| COc1ccc(C(=O)Nc2ccc(CN3C(=O)[C@@]4(O[C@@H](CCn5cc(CCO)nn5)[C@H]([Si](C)(C)c5ccc(OC)cc5)[C@H]4C)c4ccccc43)cc2)cc1 | 0.859 |
| O=C1[C@H]2C=C(I)[C@H](C[C@@H]2OCCCCCCO)[C@@]12CO2 | -0.132 |
| CCCC#C[Si](O[C@H](CC)c1cn(Cc2ccccc2)nn1)(C(C)C)C(C)C | 0.278 |
| C=CCN1C(=O)[C@@]2(O[C@@H](CCn3cc([C@H](O)c4ccccc4)nn3)[C@H]([Si](C)(C)c3ccc(OC)cc3)[C@H]2C)c2cc(N3C(=O)c4cccc5cccc3c45)ccc21 | -0.365 |
| O=C1N(Cc2ccccc2)c2ccccc2C[C@@]12COC(c1ccc(OCCCO)cc1)=N2 | 0.361 |
| CC1CC/C=C\[C@H]2OC34C=CCN(c5ccc6ccccc6c5)C(=O)[C@H]3N(C(C)CO)C(=O)[C@@H]4C2C(=O)O1 (some centres undefined) | -0.187 |
| COc1ccc(C(=O)Nc2cccc(CN3C(=O)[C@]4(O[C@H](CC(=O)N5Cc6ccccc6C[C@H]5CO)[C@@H]([Si](C)(C)c5ccc(OC)cc5)[C@@H]4C)c4ccccc43)c2)cc1 | 0.208 |
| COC(=O)c1cccc([C@H]2OC(=CC(=O)OC(C)C)C[C@@H](c3cccc(C(=O)OC)c3)O2)c1 | 0.902 |

| Compound | composite z-score |
| --- | --- |
| COC(=O)[C@@]1(Cc2ccc(F)cc2)[C@H]2c3cc(C(=O)N4CCCC4)n(Cc4cc(F)cc5c4OCOC5)c3C[C@H]2CN1C(=O)c1ccccc1 | 1.56 |
| C=C(CCCC)/C(=C/C[C@@H](OC(C)=O)c1ccc(CO)o1)c1cnc2ccccc2c1 | 0.128 |
| CC(C)N1C(=O)C[C@@](C(=O)NCCN2CCOCC2)(c2ccc([N+](=O)[O-])cc2)[C@H]1c1ccc(CO)cc1 | -1.1 |
| C=C(CCCC)/C(=C/C[C@H](OC(=O)c1ccncc1)c1ccccc1OCCO)c1cc(C(=O)OC)ccc1OC | 0.416 |
| O=C1C[C@@](C(=O)NCc2ccccc2)(c2ccc([N+](=O)[O-])cc2)[C@@H](c2ccc(CO)cc2)N1C1CCCCC1 | 0.117 |
| CC(C)=C1C(=O)C(c2ccccc2)=C2CN3C(=O)N(CCc4ccccc4)C(=O)[C@]3(C)[C@H]21 | 0.64 |
| COCCOC(=O)N1C(=O)[C@@]2(c3cc(C#CCC(C(=O)OC)C(=O)OC)ccc31)[C@H](C(=O)Nc1nc3ccccc3s1)[C@H]1C(=O)O[C@H](c3ccccc3)[C@H](c3ccccc3)N1[C@@H]2c1ccc(OCCO)cc1 | 0.853 |
| COc1ccc(C(O)C2C=CC3C(=O)N(c4ccccc4)C(=O)C3N2Nc2ccc([N+](=O)[O-])cc2)c2ccccc12 (centres undefined) | 0.812 |
| C[N+](C)(C)CCCC[C@@H]1NC(=O)[C@@H]2C[C@H](C(=O)NCc3ccc(F)cc3)[C@H](c3ccc(O)cc3)N2C1=O | -0.936 |
| CC(C)OC(=O)CC(=O)CC(O)c1cccc([N+](=O)[O-])c1 (centres undefined) | 0.815 |
| O=C(NCC(O)CO)[C@@]1(CCS(=O)(=O)c2ccccc2)N=C(c2ccc(OCCCO)cc2)O[C@H]1c1ccccc1 (some centres undefined) | 0.544 |
| Cc1ccc(C(C)CC(O)C2C=CC3C(=O)N(C)C(=O)C3N2Nc2ccccc2)o1 (centres undefined) | 1.44 |
| CCOC(=O)C[C@H]1[C@H](OC(=O)c2ccccc2-c2ccccc2)[C@@H](NC(=O)c2ccc3ccccc3c2)c2cc(OCCCO)ccc2N1C(=O)Cc1ccc(OC)cc1 | 0.206 |
| Cc1ccc(S[C@]2(C(=O)NC(C)C)CC(=O)N(C3CCCCC3)[C@@H]2c2ccc(CO)cc2I)cc1 | 0.276 |
| N#Cc1ccc(NN2C(C(O)C3CC=CCC3)C=CC3C(=O)N(c4ccccc4)C(=O)C32)cc1 (centres undefined) | 1.28 |
| Cc1ccc(F)cc1S(=O)(=O)N[C@H]1CCN(Cc2ccc(OC(C)C)cc2)C1 | 0.101 |

— PubChem BioAssay
